Measured values published in PubChem BioAssay (NCI).
Where “and” joins values, the source holds several entries; their conditions need not be identical. Equal values may be shown once. About 79,000 compounds went through this panel and 15% of them were active in at least one assay; those are over-represented in the sample as a whole. Rule as the data show it: active = growth inhibition above about 70%; inactive = the rest.

Key:
[1] = NCI Yeast Anticancer Drug Screen. Data for the rad50 strain (AID 155);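 also: 0% = growth of vehicle-only cultures of the same strain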; details: S. cerevisiae rad50 strain growth inhibition, active compounds read high; at 50.0 µM unless noted
Method in brief: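 Genetically altered yeast (DNA repair pathway); compound treatment; growth inhibition vs vehicle ctrl.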

[2] = NCI Yeast Anticancer Drug Screen. Data for the mec2-1 strain (AID 157); details: S. cerevisiae mec2-1 strain, active compounds read high; at 50.0 µM unless noted
Method in brief: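 Mutant yeast (mec2-1) grown with compound; growth inhibition relative to vehicle control reported.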

[3] = NCI Yeast Anticancer Drug Screen. Data for the sgs1 mgt1 strain (AID 161);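 also: 0% = growth of cultures given vehicle only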; details: S. cerevisiae sgs1 mgt1 strain, active compounds read high; at 50.0 µM unless noted
Method in brief: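 Percent growth inhibition was derived by comparing compound-exposed mutant yeast with vehicle-exposed cultures. The strain carries alterations in DNA damage repair.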

[4] = NCI Yeast Anticancer Drug Screen. Data for the cln2 rad14 strain (AID 165);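 also: 0% = growth equal to vehicle treated cultures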; details: S. cerevisiae cln2 rad14 strain, active compounds read high; at 50.0 µM unless noted
Method in brief: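 Readout is yeast growth inhibition versus vehicle-treated controls, using a strain with cln2 and rad14 alterations exposed to compound.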

[5] = NCI Yeast Anticancer Drug Screen. Data for the bub3 strain (AID 167); details: S. cerevisiae bub3 mutant strain, active compounds read high; at 50.0 µM unless noted
Method in brief: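 Yeast carrying a defined mutation is treated with each compound, and growth is compared with that of vehicle-exposed cells to give inhibition.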

[6] = NCI Yeast Anticancer Drug Screen. Data for the mlh1 rad18 strain (AID 175); details: S. cerevisiae mlh1 rad18 strain growth inhibition, active compounds read high; at 50.0 µM unless noted
Method in brief: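 Genetically defined yeast (DNA repair-deficient) exposed to compounds; growth inhibition determined relative to vehicle.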

Measured: growth inhibition

Cc1ccc(S(=O)(=O)CC(=O)NC(C)C)cc1
inactive: [1] -3.9% | [2] -17% | [3] 4% | [4] 17.2% | [5] 3.2% | [6] 20.8%

CCCCCCCCCCCCCCCCS(=O)(=O)N(/N=c1/sc2ccccc2n1C)C(=O)OCC
inactive: [1] -29.4% | [2] -32.3% | [3] -13.3% | [4] 21.4% | [5] -12.2% | [6] -27.8%

CC(C)CCCC(C)[C@H]1CCC2C3CC=C4C[C@@H](OC(=O)CC(CC(=O)[O-])C(=O)[O-])CC[C@]4(C)C3CC[C@@]21C.N.N.[Pt+4] (stereo not given in full)
inactive: [1] 26.2% | [2] 13.1% | [3] 11.7% | [4] 4.2% | [5] 12.6% | [6] 0.35%

O=C(CCC(=O)Nc1ccccc1C(F)(F)F)N/N=C1\C(=N\NC(=O)CCC(=O)Nc2ccccc2C(F)(F)F)C(c2ccc3c(c2)OCO3)Oc2ccccc21 (stereo not given)
inactive: [1] 19.4% | [2] 3.4% | [3] 1.15% | [4] -11% | [5] -5.05% | [6] 4.55%

CSc1nc(N)c(I)c(Cl)n1
inactive: [1] 7.8% | [2] 3.65% | [3] 6.9% | [4] 2.4% | [5] -14.6% | [6] -2.6%

O=C(O)c1cc(C(=O)C(=O)c2cc(C(=O)O)c(O)c3ccccc23)c2ccccc2c1O
inactive: [1] -31.7% | [2] -25.4% | [3] -7.15% | [4] -0.4% | [5] -17.9% | [6] -19.4%

Cc1c(CC#N)cc(C)c2c3c([nH]c12)-c1ccccc1CC3
inactive: [1] 35.5% | [2] 35.2% | [3] 44% | [4] 11.8% | [5] 37.5% | [6] 18.9%

CCCCNC(=O)c1cc(=O)[nH]c(=O)[nH]1
inactive: [1] 1.5% | [2] -6.55% | [3] 6.6% | [4] 5.6% | [5] -16.1% | [6] 20.1%

N#CCN1CCCCCC1
inactive: [1] -14.8% | [2] -20.5% | [3] -16.6% | [4] 4.2% | [5] -13.6% | [6] 9.8%

CC(C)Cc1c(C#N)c(C#N)c(N)n1Cc1ccccc1
inactive: [1] 3.05% | [2] 11.4% | [3] -29% | [4] -12% | [5] -22.1% | [6] -36.4%

C[N+]1(CC(=O)c2ccc(Cl)cc2)CCOCC1
inactive: [1] 20.8% | [2] 7.45% | [3] 10.6% | [4] -20.9% | [5] 6.6% | [6] 28.1%

CN(C)/N=C/C=C1\N=C(c2ccccc2)OC1=O
inactive: [1] 5.75% | [2] -10.6% | [3] -17.9% | [4] -45.7% | [5] -0.75% | [6] -10.9%

Oc1cccc2c1CCCC2
inactive: [1] -1.25% | [2] -12.2% | [3] -37% | [4] -16.4% | [5] -1.85% | [6] -3.9%

CC1(O)C2CC3CC(C2)CC1C3 (stereo not given)
inactive: [1] -1.1% | [2] -3.1% | [3] -13.3% | [4] -59% | [5] 13.2% | [6] 10.3%

CCOC(=O)C(CC/C=C\c1ccccc1)N1CCC[C@H]1C(=O)OC (stereo not given in full)
inactive: [1] -7.9% | [2] -5% | [3] -11.9% | [4] 9.55% | [5] 2.75% | [6] -13.3%

O=C1C(O)C(O)C(O)C(O)C1O (stereo not given)
inactive: [1] 22.7% and -14.6% | [2] 20.5% and -17.2% | [3] 3.9% and -36.9% | [4] 15.9% and -12.3% | [5] 20.8% and -8.35% | [6] 19.7% and -3.55%

O=C1CC(Cc2n[nH]c3c2CCCC3)CC(=O)N1
inactive: [1] 4.2% | [2] 3.8% | [3] -4.8% | [4] 7.35% | [5] -2.15% | [6] -7.75%

CCc1cc(C)cc(O)c1
inactive: [1] -42.9% and 38% | [2] -40% and 4.6% | [3] -65.2% and -1.55% | [4] 0.45% and 7.15% | [5] -56% and 27.4% | [6] -29.9% and 12%

CC1=N[C@@H](C(=O)NCC(N)=O)Cc2c1[nH]c1ccccc21
inactive: [1] 11.7% | [2] 10.1% | [3] 8.65% | [4] -7.85% | [5] -4.25% | [6] 4.4%

COC(=O)c1[nH]nc(-c2ccccc2)c1N
inactive: [1] 11% | [2] 2.95% | [3] -12.8% | [4] -51.8% | [5] 17.4% | [6] 1.9%

ClCCCSSCCCCl
inactive: [1] 24.1% | [2] 21.2% | [3] 20.4% | [4] -7.95% | [5] 14.4% | [6] 3.85%

COc1cc(N(Cc2ccc3nc(OC)c(OC)nc3c2)Cc2ccc3nc(OC)c(OC)nc3c2)cc(OC)c1OC
inactive: [1] -29.8% | [2] -23.6% | [3] -19.4% | [4] -6.4% | [5] -20.4% | [6] -14.6%

O=C(Nc1ccccc1)Nc1ccc([N+](=O)[O-])cc1[N+](=O)[O-]
inactive: [1] 25.5% | [2] 5.95% | [3] 26.9% | [4] 19.7% | [5] 11.9% | [6] 20.6%

CC(=O)Nc1cc(C)cc(CO)c1C
inactive: [1] 13.6% | [2] -3.05% | [3] -10.1% | [4] -23.6% | [5] -1.15% | [6] -26.6%

CC1=C/C(O)CC(=O)Cc2nc(co2)C(=O)N2CCC=C2C(=O)OC(C(C)C)C(C)/C=C\C(=O)NC/C=C\1 (stereo not given)
inactive: [1] 39.5% and -2.6% | [2] -11.6% and 18.7% | [3] 22.7% and 0.6% | [4] 13.9% and 5.6% | [5] 37.5% and -3% | [6] 35.2% and 2.2%

COc1ccc(O)cc1C=O
inactive: [1] -6.4% | [2] -7.05% | [3] -10.6% | [4] 4% | [5] -7.35% | [6] -4.75%

O=C1NC(=O)[C@@]2(CC[C@@H](O)C2)c2ccncc21
inactive: [1] 3.55% | [2] -42.6% | [3] -10.2% | [4] 16.4% | [5] -33.2% | [6] -86.5%

CC(C)(O)C(=O)O
inactive: [1] -6% and -19% | [2] 6.1% and -1.45% | [3] -8.2% and -10.8% | [4] 2.05% and -32.8% | [5] 7.25% and -3.95% | [6] 6.6% and -4.6%

N#C/C(=C\c1ccccc1)c1ccc(F)cc1
inactive: [1] 39.4% | [2] 42.1% | [3] 25.7% | [4] 18.4% | [5] 32.5% | [6] 25.8%

CCOc1ccc(/C=C(\C(=O)c2ccccc2)S(=O)(=O)c2ccc(OC)cc2)cc1OC
inactive: [1] 17.9% | [2] 45.5% | [3] 1.2% | [4] 5.8% | [5] 29.6% | [6] 57%

CC(=O)OCC(C)(O)C#N (stereo not given)
inactive: [1] -19.8% | [2] -0.2% | [3] 11.3% | [4] 4.05% | [5] -5.35% | [6] -22.6%

COc1cccc2c(SC)c(C)[nH]c12
inactive: [1] 14.9% | [2] -0.4% | [3] 18.8% | [4] -0.05% | [5] -19.8% | [6] 14.8%

CC(=O)c1ccc(Cl)cc1Cl
inactive: [1] -12.4% | [2] -11.8% | [3] -3.7% | [4] -6.65% | [5] -13.3% | [6] -38.5%

O=c1[nH]c2cc(Cl)c([N+](=O)[O-])cc2o1
inactive: [1] 12.1% | [2] -0.5% | [3] -0.5% | [4] -18.1% | [5] -14.9% | [6] 16.7%

CN(C)C(=O)NN1CCCCCC1
inactive: [1] 7.25% | [2] 13.9% | [3] -14.2% | [4] -14.7% | [5] 13.3% | [6] -13.3%

C[N+]1(CCN=C=NC2CCCCC2)CCOCC1
inactive: [1] -11.9% | [2] 10.8% | [3] 16.9% | [4] -12.2% | [5] 17.9% | [6] 14.4%

N#CNC(N)=NCCO
inactive: [1] -22.2% | [2] -2.25% | [3] -36.9% | [4] -12% | [5] -28.5% | [6] -20.6%

Cc1nc(-c2ccc(Cl)cc2)cn2c1nc1ccccc12
inactive: [1] -5.5% | [2] -0.1% | [3] 8.2% | [4] -15.1% | [5] 47.5% | [6] -10.3%

N#Cc1ccc(OC(=O)Nc2ccc(F)cc2)cc1
inactive: [1] -4.1% | [2] -14.2% | [3] 12.2% | [4] 18.6% | [5] 10.7% | [6] 8.8%

c1ccc2c(c1)ncn2Sn1cnc2ccccc21
inactive: [1] 1.8% and 2.7% | [2] 16.9% and -0.1% | [3] 3.8% and -3.35% | [4] -12.4% and 15.5% | [5] 2.95% and 11.1% | [6] 6.9% and 20.9%
